Screening results deposited in PubChem by National Center for Advancing Translational Sciences (NCATS).
BLM inh = blocks DNA unwinding by human BLM helicase. P54132. recombinant BLM DNA unwinding, fluorescence dequenching. Potency, µM (highest dose often 56.1 µM), for the others: at the highest dose activity change, negative = inhibition, hits mostly inhibitors. actives 0.2% (n = 350,000). AID 2528;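 note: plate controls were vehicle for no effect and no enzyme for full effect; nearly all actives have a fitted effect of over 35% in size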
RECQ1 inh-1 = RECQ1 (human) helicase inhibition. actives 0.54% (n = 240,000). Potency, µM (highest dose often 57.3 µM), for the others: at the top dose activity, negative = inhibition, hits mostly inhibitors. P46063. AID 2549. RECQ1 DNA unwinding, red fluorescence kinetic read;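 note: plate controls were vehicle for no effect and no enzyme for full effect; nearly all actives have a fitted effect of over 30% in size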
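RECQ1T1 50 nM; forked duplex (20 bp + 30-nt ss tails) 200 nM, ATP 2 mM final; pH 8.0, 2 mM MgCl2, 2.5 ug/ml poly(dI-dC); 15 min compound preincubation; discontinuous kinetic read over 2 h at RT.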
GCN5L2 inh = blocks human GCN5L2 histone acetyltransferase; GCN5L2 HAT assay, ThioGlo1 CoA-SH fluorescence; Potency, µM (series often up to 58.9 µM), without a hit: at the highest dose activity change, negative = inhibition, hits mostly inhibitors; actives 0.21% (n = 390,000); AID 504327; note: % is set by controls: 0 for no effect and ±100 for the full control effect
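Compounds, pin-transferred from DMSO stocks, meet 20nM GCN5L2 for 15 min before the reaction begins with H3(1-25) peptide (75uM) and acetyl-CoA (70uM). Thiol-reactive ThioGlo1 reports CoA release over 20 min at room temperature.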
APE1 inh-1 = inhibitors of human APE1 endonuclease | P27695 | AID 2517 | recombinant APE1, TAMRA/BHQ-2 abasic DNA cleavage fluorescence | Potency, µM (series often up to 65.8 µM), without a hit: at the top dose activity change, negative = inhibition, hits mostly inhibitors | actives 0.35% (n = 350,000);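 note: plate controls were vehicle for no effect and reference inhibitor for full effect; nearly all actives have a fitted effect of over 55% in size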
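Compound pre-exposure to 0.75 nM APE1, 15 min at ambient temperature. Reaction initiated with 50 nM TAMRA/BHQ-2 THF substrate, read immediately in kinetic mode, 525 nm excitation, 598 nm emission.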
JMJD2E inh = JMJD2E (human) inhibition; JMJD2E catalytic domain, FDH-coupled NADH fluorescence (FDH is formaldehyde dehydrogenase); Potency, µM (titrated, usually from 57.1 µM), for inactives: at the highest dose activity change, negative = inhibition, usual class: inhibitors; actives 1.6% (n = 230,000); active = well fitted inhibition curve with a large enough effect, not every such curve was filed as active; inconclusive = small, poorly fitted or top-dose-only effect, or another doubt; inactive = no such curve, though single readings can be large or run the other way;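 note: 0% = wells with enzyme and -100% = buffer wells without enzyme; nearly all actives have a fitted effect of over 50% in size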
L3MBTL1 inh-1 = inhibitors of human L3MBTL1. AlphaScreen L3MBTL1–H3K9me1 peptide binding. actives 0.66% (n = 230,000). Potency, µM (titrated, usually from 57.1 µM), inactives show at the top dose activity, negative = inhibition, most hits filed as inhibitors. AID 485360; note: % is set by controls: 0 for no effect and ±100 for the full control effect; nearly all actives have a fitted effect of over 60% in size
Target sequence (Q9Y468 whole entry, looked up): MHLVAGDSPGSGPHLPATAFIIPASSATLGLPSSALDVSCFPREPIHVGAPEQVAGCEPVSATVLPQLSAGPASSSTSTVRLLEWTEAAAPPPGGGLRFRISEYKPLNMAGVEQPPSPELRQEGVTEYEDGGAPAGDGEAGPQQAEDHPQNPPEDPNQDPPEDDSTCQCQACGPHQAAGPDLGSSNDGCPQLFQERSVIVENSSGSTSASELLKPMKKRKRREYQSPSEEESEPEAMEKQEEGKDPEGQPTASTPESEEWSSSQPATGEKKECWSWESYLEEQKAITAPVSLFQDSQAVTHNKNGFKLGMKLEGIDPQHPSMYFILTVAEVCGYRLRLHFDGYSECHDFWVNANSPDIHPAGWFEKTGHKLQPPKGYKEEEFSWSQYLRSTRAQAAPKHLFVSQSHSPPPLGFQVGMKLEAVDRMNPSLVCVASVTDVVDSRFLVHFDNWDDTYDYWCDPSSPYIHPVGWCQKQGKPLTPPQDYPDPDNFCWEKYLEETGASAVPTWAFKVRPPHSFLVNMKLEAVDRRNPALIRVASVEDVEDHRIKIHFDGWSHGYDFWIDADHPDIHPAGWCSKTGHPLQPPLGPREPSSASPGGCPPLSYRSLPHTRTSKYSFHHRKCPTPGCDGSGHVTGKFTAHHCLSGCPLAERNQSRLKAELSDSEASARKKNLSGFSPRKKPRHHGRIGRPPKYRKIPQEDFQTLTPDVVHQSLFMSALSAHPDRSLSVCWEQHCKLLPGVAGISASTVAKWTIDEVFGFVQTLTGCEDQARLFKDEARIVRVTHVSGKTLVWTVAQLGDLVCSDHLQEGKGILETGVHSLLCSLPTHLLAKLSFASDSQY
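L3MBTL1 50 nM + b-AHA-H3(1-15)K9me1 75 nM, 30 min RT; compound added, 30 min RT; streptavidin donor/Ni-chelate acceptor beads 10 ug/mL each final, 30 min RT dark; AlphaScreen read.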
APE1 dye cs = DNA dye displacement counter-screen activity; shares compounds with APE1 inh-1; DNA fluorescent dye displacement counterscreen, fluorescence; Potency, µM (highest dose often 28.5 µM), for the others: top-dose activity change, negative = inhibition, most hits filed as inhibitors; actives 7% (n = 480); AID 2564;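 note: loss of thiazole orange fluorescence as the dye is displaced from duplex DNA; 0% = ThO with dsDNA and no compound and -100% = ThO without dsDNA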
Endo IV inh = counter-screen for APE1 inhibitors: inhibitors of E. coli endonuclease IV; E. coli Endo IV, fluorogenic AP-site DNA cleavage; Potency, µM (top dose mostly 27.1 µM), without a hit: top-dose activity change, negative = inhibition, actives largely listed as inhibitors; shares compounds with APE1 inh-1; AID 2565; actives 4% (n = 560);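 note: plate controls were uninhibited enzyme wells for no effect and no enzyme buffer wells for full effect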
APE1 inh-2 = APE1 (human) endonuclease inhibition, confirmation | shares compounds with APE1 inh-1 | purified APE1, fluorogenic abasic-site DNA cleavage | Potency, µM (top dose mostly 57.1 µM), without a hit: at the highest dose activity change, negative = inhibition, actives largely listed as inhibitors | actives 44% (n = 750); note: % is set by controls: 0 for no effect and ±100 for the full control effect; nearly all actives have a fitted effect of over 30% in size
APE1 FP = APE1 (human) DNA binding inhibition, fluorescence polarization; Potency, µM (titrated, usually from 28.5 µM), for inactives: top-dose activity, negative = inhibition, most hits filed as inhibitors; APE1 binding to TAMRA-labelled double-stranded DNA, fluorescence polarization displacement; actives 7% (n = 480); shares compounds with APE1 inh-1; note: % is set by controls: 0 for no effect and ±100 for the full control effect
RECQ1 inh conf = confirmation of human RECQ1 helicase inhibitors; shares compounds with RECQ1 inh-1; RECQ1 helicase DNA unwinding, fluorescence; Potency, µM (doses to about 229 µM), without a hit: at the highest dose activity change, negative = inhibition, actives largely listed as inhibitors; actives 28% (n = 610); note: % is set by controls: 0 for no effect and ±100 for the full control effect; nearly all actives have a fitted effect of over 45% in size
ADP FP counter = ADP displacement flagged in RECQ1 inhibitor counter-screen | shares compounds with RECQ1 inh-1 | ADP fluorescence polarization displacement counterscreen | Potency, µM (titrated, usually from 228 µM), for the others: top-dose activity change, negative = inhibition, usual class: inhibitors | actives 27% (n = 530) | AID 2711; note: % is set by controls: 0 for no effect and ±100 for the full control effect; nearly all actives have a fitted effect of over 45% in size
RECQ1 inh-2 = confirmation of human RECQ1 helicase inhibitors; shares compounds with RECQ1 inh-1; recombinant RECQ1 DNA unwinding, red fluorescence; Potency, µM (highest dose often 119 µM), without a hit: top-dose activity, negative = inhibition, most hits filed as inhibitors; actives 15% (n = 1,100); AID 504841; note: % is set by controls: 0 for no effect and ±100 for the full control effect; nearly all actives have a fitted effect of over 50% in size
L3MBTL1 inh-2 = blocks human L3MBTL1 methyl-lysine binding. shares compounds with L3MBTL1 inh-1. L3MBTL1 methyl-lysine binding inhibition, biochemical qHTS. Potency, µM, usual class: inhibitors. actives 91% (n = 500). AID 540279; note: nearly all actives have a fitted effect of over 70% in size
AlphaScreen ctr2 = interferes with AlphaScreen signal in L3MBTL1 counterscreen. shares compounds with L3MBTL1 inh-1. AlphaScreen counterscreen, signal inhibition. Potency, µM (titrated, usually from 57.1 µM), without a hit: top-dose activity change, negative = inhibition, usual class: inhibitors. 500 tested, under 10 active. AID 602224; note: 0% is about no effect
Active calls of the source: *; ! = a repeat was not active; [ ] = another dose, or the depositor's remark. Shown is part of a subset that was picked to be rich in hits. Unless noted, calls come from the whole dose curve; as a rule, active = well fitted curve in the direction sought with a large enough effect; inconclusive = small, poorly fitted or top-dose-only effect, or another doubt; inactive = no such curve, though single readings can be large; an effect the other way counts as inactive or inconclusive. Potency is the fitted concentration of half-maximal effect.

What do the screens show for `O=C1C2C3C=CC(CC3)C2C(=O)N1c1nccs1` (centres undefined)?
BLM inh: -28.4%; RECQ1 inh-1: 22.4µM*; GCN5L2 inh: -16.1%; APE1 inh-1: 6.31µM*; JMJD2E inh: 0.9%; L3MBTL1 inh-1: 25.1µM*; APE1 dye cs: 54.5%; Endo IV inh: 26.4%; APE1 inh-2: inconclusive; APE1 FP: -45.0%; L3MBTL1 inh-2: 26.7*; AlphaScreen ctr2: 6.3%

What do the screens show for `C=CCn1c(SCC(=O)c2ccc(O)c(O)c2)nnc1-c1cccnc1`?
BLM inh: inconclusive; RECQ1 inh-1: 8.91µM*; GCN5L2 inh: inconclusive; APE1 inh-1: 1.58µM*; JMJD2E inh: 3.55µM*; L3MBTL1 inh-1: 6.31µM*; APE1 dye cs: -5.2%; Endo IV inh: 136.0%; APE1 inh-2: 2.51µM*; APE1 FP: -22.9%; RECQ1 inh-2: 3.55µM*; L3MBTL1 inh-2: 2.99*; AlphaScreen ctr2: inconclusive

Results for Cc1cc(NC(=O)Cc2cccs2)no1 ?
BLM inh: inconclusive; RECQ1 inh-1: 25.1µM*; GCN5L2 inh: -14.1%; APE1 inh-1: 28.2µM*; JMJD2E inh: -4.5%; L3MBTL1 inh-1: 28.2µM*; APE1 dye cs: inconclusive; Endo IV inh: inconclusive; APE1 inh-2: 7.94µM*; APE1 FP: -84.7%; RECQ1 inh-2: inconclusive; L3MBTL1 inh-2: 3.36*; AlphaScreen ctr2: -20.1%

Results for O=S(=O)(NCc1cccs1)c1ccccc1Cl ?
GCN5L2 inh: 1.1%; APE1 inh-1: 23.7%; L3MBTL1 inh-1: 0.5%

Results for COc1cc(/C=C/[N+](=O)[O-])ccc1OCc1cccc(C(=O)O)c1 ?
BLM inh: inconclusive; RECQ1 inh-1: 20µM*; GCN5L2 inh: -14.0%; APE1 inh-1: 6.31µM*; JMJD2E inh: inconclusive; L3MBTL1 inh-1: 28.2µM*; APE1 dye cs: 20.0%; Endo IV inh: 4.5%; APE1 inh-2: inconclusive; APE1 FP: 28.8%; RECQ1 inh conf: 18.0%[114 µM]; ADP FP counter: inconclusive; L3MBTL1 inh-2: inconclusive; AlphaScreen ctr2: 1.7%

What do the screens show for `O=C(O)Cc1ccc(C(=O)CSc2ccccc2)s1`?
BLM inh: -29.8%; RECQ1 inh-1: inconclusive; GCN5L2 inh: -24.3%; APE1 inh-1: inconclusive; JMJD2E inh: -5.6%; L3MBTL1 inh-1: inconclusive; APE1 dye cs: -2.6%; Endo IV inh: 7.0%; APE1 inh-2: inconclusive; APE1 FP: 8.3%; RECQ1 inh-2: 13.5%

Results for COc1ccc(NC(=O)c2ccc3c(SCC(=O)O)c4c(nc3c2)CCCC4)c(OC)c1 ?
BLM inh: -29.3%; RECQ1 inh-1: inconclusive; GCN5L2 inh: inconclusive; APE1 inh-1: inconclusive; JMJD2E inh: -10.3%; RECQ1 inh-2: -6.1%

Results for CC1=[N+](C)c2ccc3ccccc3c2C1(C)C ?
BLM inh: -8.9%; RECQ1 inh-1: 3.55µM*; GCN5L2 inh: 1.4%; APE1 inh-1: 14.1µM*; JMJD2E inh: inconclusive; L3MBTL1 inh-1: -13.6%; APE1 dye cs: 0.9%; Endo IV inh: inconclusive; APE1 inh-2: inconclusive; APE1 FP: 58.2%; RECQ1 inh conf: 7.94µM*; ADP FP counter: 2.82µM*; RECQ1 inh-2: 22.4µM*

What do the screens show for `O=C(CSc1ccsc1[N+](=O)[O-])Nc1cccc(F)c1`?
BLM inh: -20.9%; RECQ1 inh-1: inconclusive; GCN5L2 inh: -18.8%; APE1 inh-1: inconclusive; JMJD2E inh: -10.4%; L3MBTL1 inh-1: 28.2µM*; APE1 dye cs: inconclusive; Endo IV inh: 17.8%; APE1 inh-2: 14.1µM*; APE1 FP: -20.3%; L3MBTL1 inh-2: 7.52*; AlphaScreen ctr2: -4.3%

What do the screens show for `C=C(C)CCOC(=O)C(CC(=O)O)NCc1ccco1` (centres undefined)?
BLM inh: -3.8%; RECQ1 inh-1: -4.8%; GCN5L2 inh: -5.4%; APE1 inh-1: inconclusive; JMJD2E inh: -19.3%; L3MBTL1 inh-1: 28.2µM*; APE1 inh-2: inconclusive; L3MBTL1 inh-2: 9.47*; AlphaScreen ctr2: 14.5%

How did CCNc1nc(NCC)n2c(SCC(=O)Nc3ccccc3)nnc2n1 do in these assays?
BLM inh: -6.1%; RECQ1 inh-1: inactive; GCN5L2 inh: -5.3%; APE1 inh-1: 12.3%; JMJD2E inh: 24.7%; L3MBTL1 inh-1: 7.8%

Results for COc1ccc(/C=C2\SC(=S)N(CCCC(=O)NNC(=O)c3ccccc3O)C2=O)cc1 ?
BLM inh: 4.7%; RECQ1 inh-1: -0.5%; GCN5L2 inh: 1.3%; APE1 inh-1: 8.1%; JMJD2E inh: -10.2%; L3MBTL1 inh-1: -2.4%
